Where “and” joins values, the source holds several entries; their conditions need not be identical. Identical values can stand only once. Compounds without any hit were thinned out: in the full panel of roughly 83,000, 20% have a hit.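 Single-concentration screen, 48 h exposure, 96-well plates. Endpoint: percent growth. Below 10 = active.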 Calls of active or inactive are those of the source.
Legend:
Assay in all cases: NCI-60 one-dose screen, 48 h (100 = growth as untreated, 0 = no growth, -100 = all killed)
T-47D breast = details: 10 µM unless noted
BT-549 breast = details: 10 µM unless noted
MDA-MB-435 melanoma = details: 10 µM unless noted
SW-620 colon = details: 10 µM unless noted
MCF7 breast = tested on: MCF7 breast
HCC-2998 colon = details: 10 µM unless noted
KM12 colon = details: 10 µM unless noted
HCT-116 colon = details: 10 µM unless noted

Row | SMILES | growth (T-47D breast) | growth (BT-549 breast) | growth (MDA-MB-435 melanoma) | growth (SW-620 colon) | growth (MCF7 breast; 10 µM unless noted) | growth (HCC-2998 colon) | growth (KM12 colon) | growth (MCF7 breast; 10 µM) | growth (MCF7 breast; 100 µM) | growth (HCT-116 colon)
1 | CC(C)(C)c1cc(NC(=O)Nc2ccc(-c3cn4c(n3)sc3cc(OCCN5CCOCC5)ccc34)cc2)no1 | -33% (active) and -23.2% (active) | 4.32% (active) and 9.08% (active) | 65.1% (inactive) and 31.5% (inactive) | 49.9% (inactive) and 21.1% (inactive) | 9.99% (active) and 22.3% (inactive) | 39.1% (inactive) and 56.4% (inactive) | 13.7% (inactive) and 9.16% (active) | – | – | –
2 | O=C1CCc2c(sc3[nH]c(=S)n(Cc4ccc(Cl)cc4)c(=O)c23)C1 | -3.14% (active) | -10.1% (active) | 11.3% (inactive) | 16.5% (inactive) | 6.24% (active) | 4.16% (active) | -45.8% (active) | – | – | –
3 | Cc1ccc(C(=O)Nc2ccc(CN3CCN(C)CC3)c(C(F)(F)F)c2)cc1C#Cc1cnc(N)cc1C#N | -4.9% (active) | 13.9% (inactive) | -90.7% (active) | -81.2% (active) | -75.5% (active) | -77.3% (active) | -69.8% (active) | – | – | –
4 | COc1ccc(/C=C/C(=O)c2cc3c(N)c(C(=O)Nc4ccccc4)sc3nc2C)cc1 | 46.7% (inactive) | 2.86% (active) | -23.9% (active) | 18% (inactive) | 7.19% (active) | 11.7% (inactive) | 6.61% (active) | – | – | –
5 | COc1ccc(Nc2ncnc3ccc(-c4cncc(NS(C)(=O)=O)c4)cc23)cc1Cl | -13.6% (active) | 24.5% (inactive) | 49.1% (inactive) | 37.7% (inactive) | 15% (inactive) | 49.3% (inactive) | 61% (inactive) | – | – | –
6 | Cn1cc(-c2nonc2-c2cn(C)c3ccc(Br)cc23)c2ccccc21 | 23.6% (inactive) | 34% (inactive) | -20.3% (active) | 14.7% (inactive) | 15.4% (inactive) | 67.9% (inactive) | 23.3% (inactive) | – | – | –
7 | O=C(NCc1cccnc1)/C(=C\c1ccc(Br)cc1)S(=O)(=O)c1ccccc1 | -64.6% (active) | -21.2% (active) | -14.9% (active) | -74% (active) | -44.4% (active) | -76.5% (active) | -48.1% (active) | – | – | –
8 | Nc1nc(Cl)nc2c1ncn2C1OC(CO)C(O)C1O (configuration not stated) | 93.5% (inactive) and 107% (inactive) | 40.2% (inactive) | 49.2% (inactive) and 53.5% (inactive) | 66.5% (inactive) and 72.8% (inactive) | 37.8% (inactive) and 33.8% (inactive) | 51% (inactive) and 51.7% (inactive) | 60.1% (inactive) and 86.2% (inactive) | – | – | –
9 | NC1=CC(=O)c2cccnc2C1=O | -34.4% (active) | 9.57% (active) | -95.5% (active) | -80% (active) | -55.5% (active) | 59.9% (inactive) | 58.9% (inactive) | – | – | –
10 | Nc1n[nH]c2cccc(C#Cc3cccc(NC(=O)c4ccc(N5CCOCC5)c(C(F)(F)F)c4)c3)c12 | -0.951% (active) | 14.2% (inactive) | 19.2% (inactive) | 21.5% (inactive) | 25.6% (inactive) | 6.77% (active) | 21.4% (inactive) | – | – | –
11 | Brc1ccc(/C=C(/C2=NCCN2)n2ccc3ccccc32)cc1 | 53.1% (inactive) | 80.3% (inactive) | 58.2% (inactive) | 71.8% (inactive) | 30.2% (inactive) | 48.5% (inactive) | 80.4% (inactive) | – | – | –
12 | Cc1c(C(=O)OCCCCOC(=O)c2c(C)n(C)c3scc[n+]23)[n+]2ccsc2n1C | 97.1% (inactive) | 110% (inactive) | 109% (inactive) | 125% (inactive) | 100% (inactive) | 115% (inactive) | 118% (inactive) | – | – | –
13 | C=C(C)[C@@H]1CC[C@]2(C)[C@H](CC(=O)N[C@H]3[C@@H]4C[C@](C)(C(=O)OC)CC[C@]4(C)CC[C@]32C)[C@@]1(C)CCC#N | 63.6% (inactive) | 72.1% (inactive) | 87.8% (inactive) | 93% (inactive) | 73.8% (inactive) | 100% (inactive) | 79.6% (inactive) | – | – | –
14 | CN(C)C(=O)c1cc2cnc(Nc3ccc(-c4csc5c(=S)cc(N6CCOCC6)oc45)cc3)nc2n1C1CCCC1 | -3.44% (active) | 9.89% (active) | 17.3% (inactive) | 4.89% (active) | -5.27% (active) | 8.51% (active) | 6.53% (active) | – | – | –
15 | BrC1=C(Br)C(Br)(Br)C(Br)=C1Br | 77.9% (inactive) | 88.9% (inactive) | 75.6% (inactive) | 80.1% (inactive) | 50% (inactive) | 103% (inactive) | 103% (inactive) | – | – | –
16 | N#C/C(=N\Nc1ccc(Cl)cc1)C(=O)Nc1cc(-c2ccccc2)nn1-c1ccccc1 | 14.7% (inactive) | 11.4% (inactive) | 28.6% (inactive) | 21.4% (inactive) | 16.9% (inactive) | 39.4% (inactive) | 32.4% (inactive) | – | – | –
17 | COc1ccc(/C=C2/C(=O)N=C3N2NC(c2ccccc2)=CN3c2ccccc2)cc1 | 106% (inactive) | 96% (inactive) | 108% (inactive) | 101% (inactive) | 99.9% (inactive) | 97.7% (inactive) | 108% (inactive) | – | – | –
18 | Cc1n(Cc2ccc3ccccc3c2)c(Cl)c(Cl)[n+]1Cc1ccc2ccccc2c1 | 10.3% (inactive) | 26.8% (inactive) | -2.29% (active) | 40.5% (inactive) | 21.4% (inactive) | 17.3% (inactive) | 0.454% (active) | – | – | –
19 | COc1cc(CO)cc2cc3ccccc3nc12 | 101% (inactive) | 102% (inactive) | 104% (inactive) | 102% (inactive) | 79.9% (inactive) | 106% (inactive) | 102% (inactive) | – | – | –
20 | Cn1cc2c(=O)nc3c(-c4nc5ccccc5[nH]4)n[nH]n3c2n1 | 67.6% (inactive) | 34.7% (inactive) | 73.9% (inactive) | 97.2% (inactive) | 65.7% (inactive) | 84.8% (inactive) | 73.9% (inactive) | – | – | –
21 | C=C1CCC2C3(C)COC(c4ccc(NC(C)=O)cc4)OC3CCC2(C)C1C/C=C1/C(=O)OCC1O (configuration not stated) | 29.4% (inactive) | 59.8% (inactive) | 60.5% (inactive) | 77.3% (inactive) | 42.5% (inactive) | 59.1% (inactive) | 51.7% (inactive) | – | – | –
22 | CC(C)(C)CC(N)=O | – | 75.3% (inactive) | 109% (inactive) | 102% (inactive) | – | 106% (inactive) | 109% (inactive) | 85.9% (inactive) | 85.2% (inactive) and 8.62% (active) | 93.6% (inactive)
23 | COc1cc(/C=N/NC(=O)CCN2c3ccccc3Sc3ccccc32)cc(OC)c1OC | 41.5% (inactive) | 88.6% (inactive) | 87.4% (inactive) | 90.8% (inactive) | 97.3% (inactive) | 113% (inactive) | 81.4% (inactive) | – | – | –
